Test results: PubChem BioAssay AID602376 (Johns Hopkins Ion Channel Center, 2012)
Measured potencies and affinities stand elsewhere. Inconclusive results are not listed. Calls of active or inactive are those of the source.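 Rule for the calls: active = raises choline transporter activity at one or more tested doses and gives a fitted dose-response curve; inconclusive = no clear call, values can overlap the other calls; inactive = no choline transporter activation at any dose, or no curve.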

These compounds were tested against High affinity choline transporter 1 (Homo sapiens) (UniProt Q9GZV3) (assay: human choline transporter potentiators, potency – cell-based, 10-point CRC, membrane potential dye, dose response (AID 602376)). Details: HEK293-CHT, choline-induced membrane potential dye, cells express CHT LV-AA mutant; series mostly up to 67 µM.
Chain of High affinity choline transporter 1 (Homo sapiens) (Q9GZV3 whole entry, looked up): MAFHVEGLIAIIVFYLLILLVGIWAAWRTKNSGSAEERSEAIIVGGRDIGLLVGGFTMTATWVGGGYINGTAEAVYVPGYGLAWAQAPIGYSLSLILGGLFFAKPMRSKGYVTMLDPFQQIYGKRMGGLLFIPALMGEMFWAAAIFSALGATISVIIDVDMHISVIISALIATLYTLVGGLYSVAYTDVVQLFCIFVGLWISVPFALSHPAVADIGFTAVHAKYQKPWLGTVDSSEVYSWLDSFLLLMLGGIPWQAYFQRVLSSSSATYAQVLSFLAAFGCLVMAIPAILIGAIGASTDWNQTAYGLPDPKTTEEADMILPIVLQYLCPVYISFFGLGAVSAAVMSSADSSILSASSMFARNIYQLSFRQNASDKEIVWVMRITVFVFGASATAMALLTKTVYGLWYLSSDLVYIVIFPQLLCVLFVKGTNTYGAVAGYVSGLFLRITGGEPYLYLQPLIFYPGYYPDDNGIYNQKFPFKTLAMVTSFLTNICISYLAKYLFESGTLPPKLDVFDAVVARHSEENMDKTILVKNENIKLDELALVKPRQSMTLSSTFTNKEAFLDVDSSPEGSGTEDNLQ

outcome, inactive:
CCc1ccc(NC(=O)CSc2nc3ccccc3c(=O)n2CCCN2CCC(C)CC2)cc1
COc1ccc(NC(=O)C(c2ccccc2)N2CCN(c3ccccn3)CC2)cc1Cl (stereo not given)
COc1cccc(C(c2nnnn2Cc2ccco2)N2CCN(c3cccc(C)c3C)CC2)c1OC (stereo not given)
O=C(COC(=O)c1c2c(nc3ccccc13)CCCCC2)NCc1ccc2c(c1)OCO2
CC(C)CCC(CCNCc1ccccn1)c1ccc(Cl)cc1 (stereo not given)
COc1ccc(C(C)=O)cc1CSc1nc2ccccc2c(=O)n1-c1ccccc1C
CCCCC(c1nnnn1C1CCCC1)N1CCN(C2CCCC2)CC1 (stereo not given)
Cc1cccc2nc(-c3cccnc3)c(NCCC(C)C)n12
COc1cccc(C(c2nnnn2CCc2ccccc2)N2CCN(c3ccccc3)CC2)c1OC (stereo not given)
CC(C)CCNC(=O)/C=C/c1ccc(Br)cc1
CCn1cc(C(=O)OCC(=O)OC2CC(C)CCC2C(C)C)c(=O)c2ccc(C)nc21 (stereo not given)
CCc1ccc(C(O)(CNCc2ccccc2)c2ccccc2)cc1 (stereo not given)
N=c1c2c(n(Cc3ccc(Cl)c(Cl)c3)c3c1CCC3)CCCC2
CCN1C(N(C)CCc2cccs2)=N[C@@H](c2ccccc2)C(C(=O)OC)=C1C
CCN1C(=NCc2ccccc2)N[C@@H](c2ccccc2)[C@H](C(=O)OC)[C@H]1C
CN1CCN(CCCn2cnc3c(=O)oc4ccccc4c32)CC1
CCOc1ccc(S(=O)(=O)NCc2ccco2)c2ccccc12
O=C1CCCCCCCCCC/C(=N\O)CCCO1
CCc1ccc(OCC(=O)N/N=C/c2cc([N+](=O)[O-])ccc2N2CCOCC2)cc1
Cn1c(=O)c2c(nc(CN3CCCCC3)n2CCc2ccccc2)n(C)c1=O
CCC(=O)N(CCC(c1ccc(C)cc1)c1ccco1)Cc1ccco1 (stereo not given)
C=C1CCN(Cc2ccccc2)S(=O)(=O)c2ccccc21
O=C(NC1CCCC1)C(c1ccsc1)N(Cc1ccco1)C(=O)Cc1cccs1 (stereo not given)
CCc1ccc(CN(C)C(=O)CCc2nc3ccccc3n(-c3ccc(OC)cc3)c2=O)cc1
Cc1ccnc2nc(C(=O)Nc3nccs3)nn12
CCOC(=O)C[C@H]1c2ccccc2S(=O)(=O)N1Cc1cccc(C(F)(F)F)c1
CCOC(=O)c1c[nH]c2nc(C)ccc2c1=O
CCN1CCc2nc(NC(=O)C(c3ccccc3)c3ccccc3)sc2C1
CCCC(c1nnnn1Cc1ccco1)N1CCN(c2cc(Cl)ccc2C)CC1 (stereo not given)
C/C(=N\NC(=O)c1nnn(-c2nonc2N)c1CN1CCC(C)CC1)c1cccc(Br)c1
CC(C)C1Oc2ccccc2N(CC(=O)NC2CCCCC2)C1=O (stereo not given)
CN(Cc1ccc(F)cc1)C(=O)C(c1ccccc1)c1ccccc1
Cc1cccc(Oc2nc(CN3CCOCC3)nc3sc4c(c23)CCCC4)c1
Cn1c(=O)c2c(nc(CN3CCN(c4cccc(Cl)c4)CC3)n2CCc2ccccc2)n(C)c1=O
COC(=O)C1=C(C)N(Cc2ccccc2)C(=NCc2ccc(OC)cc2)N[C@H]1c1cccc(F)c1
COc1ccc(N2CCN(c3oc(COc4ccccc4)nc3C#N)CC2)cc1
COc1ccc(-c2c(-c3cc(OC)c(OC)c(OC)c3)noc2C)cn1
O=C(NCC(c1ccco1)N1CCCC1)c1ccccc1Sc1ccc(C(F)(F)F)cc1[N+](=O)[O-] (stereo not given)
O=C1CCC(C(=O)N(Cc2cccs2)C2(C(=O)NC3CCCCC3)CCCCC2)N1 (stereo not given)
COc1cccc(-c2cn(C[C@H]3CC[C@@H]([C@@H]4CC[C@H](Cn5cc(-c6cccc(OC)c6)nn5)O4)O3)nn2)c1
